Experimental data published in the supplement of paper PMC6555819.

Columns and labels:
Assay in all cases: PBM binding z-score (relative to random genomic background probes); higher = stronger binding; sequences stand for … in GC…GCGATTGACAGCGTAGAATGAAGG
[1] = test system: FXR:RXRa (NR concentration 270 nM, RXRa partner concentration 90 nM)
Method in brief: (§1)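 Antibodies against each partner of ligand-free nuclear receptor dimers (one per run) detected binding on custom Agilent 4×180K protein-binding microarrays after 1 h incubation. The double-stranded probes had 34-nt variable regions carrying direct-repeat seeds, single-nucleotide variants, half-site ablations and random human genomic background sequences. Binding z-scores, from regression-normalized fluorescence, use the random background probes as reference.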

[2] = test system: LXRa:RXRa (NR concentration 270 nM, RXRa partner concentration 90 nM)
Method in brief: as §1

[3] = test system: LXRa homodimer (NR concentration 270 nM)
Method in brief: as §1

[4] = test system: LXRb:RXRa (NR concentration 270 nM, RXRa partner concentration 90 nM)
Method in brief: as §1

[5] = test system: LXRb homodimer (NR concentration 270 nM)
Method in brief: as §1

[6] = test system: PPARa:RXRa (NR concentration 270 nM, RXRa partner concentration 90 nM)
Method in brief: as §1

[7] = test system: PPARg:RXRa (NR concentration 180 nM, RXRa partner concentration 90 nM)
Method in brief: as §1

[8] = test system: PPARg:RXRa 270nM:90nM, anti-RXR (NR concentration 270 nM, RXRa partner concentration 90 nM)
Method in brief: as §1

[9] = test system: PPARg:RXRa 30nM:10nM, anti-RXR (NR concentration 30 nM, RXRa partner concentration 10 nM)
Method in brief: as §1

[10] = test system: PPARg:RXRa 90nM:30nM, anti-RXR (NR concentration 90 nM, RXRa partner concentration 30 nM)
Method in brief: as §1

[11] = test system: PPARg:RXRa DBDmut IVT, anti-RXR (DBD mutation: RXRa K156A/R161A, NR concentration 270 nM, RXRa partner concentration 90 nM)
Method in brief: as §1

[12] = test system: PPARg:RXRa IVT, anti-PPARg (NR concentration 270 nM, RXRa partner concentration 90 nM)
Method in brief: as §1

[13] = test system: PPARg DBDmut:RXRa IVT, anti-PPARg (DBD mutation: PPARg1 K132A/R137A, NR concentration 270 nM, RXRa partner concentration 90 nM)
Method in brief: as §1

[14] = test system: PPARg DBDmut IVT, anti-PPARg (DBD mutation: PPARg1 K132A/R137A, NR concentration 270 nM)
Method in brief: as §1

[15] = test system: PPARg homodimer (NR concentration 180 nM)
Method in brief: as §1

[16] = test system: PXR:RXRa (NR concentration 270 nM, RXRa partner concentration 90 nM)
Method in brief: as §1

[17] = test system: PXR homodimer (NR concentration 270 nM)
Method in brief: as §1

[18] = test system: RARa:RXR (NR concentration 270 nM, RXRa partner concentration 90 nM)
Method in brief: as §1

[19] = test system: RARa homodimer (NR concentration 270 nM)
Method in brief: as §1

[20] = test system: RARb:RXRa (NR concentration 270 nM, RXRa partner concentration 90 nM)
Method in brief: as §1

Row | Sequence | PBM binding z-score [1] | PBM binding z-score [2] | PBM binding z-score [3] | PBM binding z-score [4] | PBM binding z-score [5] | PBM binding z-score [6] | PBM binding z-score [7] | PBM binding z-score [8] | PBM binding z-score [9] | PBM binding z-score [10] | PBM binding z-score [11] | PBM binding z-score [12] | PBM binding z-score [13] | PBM binding z-score [14] | PBM binding z-score [15] | PBM binding z-score [16] | PBM binding z-score [17] | PBM binding z-score [18] | PBM binding z-score [19] | PBM binding z-score [20]
1 | GCATCTAGGTAATACAAGGTGAAAGTCCGATTGT | 1.09 | 1.15 | 0.539 | 0.383 | -0.273 | 1.5 | 0.956 | 0.984 | 0.0503 | 0.572 | 4.35 | 3.42 | 0.512 | 0.835 | 0.218 | 0.368 | -0.443 | 0.737 | -0.154 | 0.5
2 | ATCTCTAGGTAAGACTCAGTTCAGTAAAGAACGC | 0.34 | 0.725 | 0.918 | 0.419 | 0.923 | 0.152 | 0.102 | 0.669 | 0.474 | 0.414 | 1.94 | 1.31 | 0.584 | 0.972 | 0.82 | 1.24 | 1.74 | 0.263 | 1.3 | 0.396
3 | ATCTCCAGGTAAAGATAGTTCAGTGAATGCAAAT | 0.234 | 4.39 | 0.615 | 0.852 | 0.602 | 0.316 | 0.194 | 0.28 | 0.232 | -0.042 | 0.28 | 0.419 | 1.11 | 1.09 | 0.798 | 1.1 | 1.1 | 0.0525 | 1.34 | 0.907
4 | CGAACTAGGTCAGAACAGGACGGTGAAGGATGAT | 0.947 | 0.319 | -0.295 | -0.0399 | -0.471 | 2.64 | 4.74 | 4.11 | 2.15 | 3.38 | 7.03 | 7.23 | 1.59 | 1.11 | 0.681 | 0.143 | -0.288 | 0.525 | 0.0623 | 2.55
5 | TCATATAGGTCATACAGGTGAAAGTCGGCATCTA | 6.18 | 5.45 | 1.98 | 4.49 | 1.72 | 5.68 | 7.05 | 6.57 | 5.26 | 6.25 | 6.93 | 6.78 | 2.18 | 2.34 | 2.69 | 3.62 | 1.06 | 4.44 | 2.39 | 4.2
6 | CAAACTAGGTCAAGGTCAGAGTCGGTTTGTGCCA | 5.93 | 4.35 | 1.98 | 3.26 | 0.405 | 5.7 | 9.05 | 7.77 | 6.36 | 8.17 | 8.39 | 8.85 | 4.94 | 5.19 | 4.13 | 4.13 | 1.18 | 4.4 | 2.46 | 5.06
